Measurements reported in PubChem BioAssay (NCI).
This is part of a sample that, as a whole, favours compounds with a hit. Of some 83,000 tested, about 20% had one in any assay.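 Testing used 96-well plates and a 48-hour single-concentration exposure. Example: -40 means 40% of the starting cells died.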 A number with no mark means an inactive call. Active and inactive are the calls of the source. The calls were made as follows: active = growth percent below 10; inactive = the rest.

Columns and labels:
Assay in all cases: NCI-60 one-dose screen, 48 h (100 = growth as untreated, 0 = no growth, -100 = all killed)
Conditions in all cases: 10 µM
NCI-H23 lung = system: NCI-H23 lung
NCI-H226 lung = system: NCI-H226 lung
NCI-H322M lung = system: NCI-H322M lung
HOP-62 NSCLC = system: HOP-62 NSCLC
NCI-H460 lung = system: NCI-H460 lung
A549/ATCC NSCLC = system: A549/ATCC NSCLC
786-0 renal = system: 786-0 renal
COLO 205 colon = system: COLO 205 colon
DU-145 prostate = system: DU-145 prostate

| Compound | growth (NCI-H23 lung) | growth (NCI-H226 lung) | growth (NCI-H322M lung) | growth (HOP-62 NSCLC) | growth (NCI-H460 lung) | growth (A549/ATCC NSCLC) | growth (786-0 renal) | growth (COLO 205 colon) | growth (DU-145 prostate) |
| --- | --- | --- | --- | --- | --- | --- | --- | --- | --- |
| COc1ccc(N=C2C(=Nc3ccc(OC)cc3)N(c3ccc(N(C)C)cc3)C(=S)N2c2ccc(OC)cc2)cc1 | 90.9% | 104% | 90.3% | 64.3% | 85% | 90.4% | 12.3% | 109% | 85.7% |
| CN(C)c1ccc(-c2cc(-c3cccc(NS(C)(=O)=O)c3)nc(N)c2C#N)cc1 | 21.5% | 39.6% | 21.1% | 44.1% | 5.32% (active) | 25.9% | 31% | -71.2% (active) | -25.5% (active) |
| CC/C(C)=C(\C)C(=O)O | 101% | 96.5% | 89.5% | 95% | 105% | 101% | 98.5% | 104% | 104% |
| N#Cc1cccc(OCc2nc(N)nc(N)c2-c2ccc(Cl)c(Cl)c2)c1 | 32.9% | 46.7% | 24.7% | 35.9% | 11.5% | 7.65% (active) | 19.4% | 34.1% | 25.3% |
| CC(C)(C)c1cc(Br)cc(C(C)(C)C)c1O | 107% | 97.5% | 96.7% | 120% | 117% | 91.1% | 103% | 113% | 113% |
| COc1ccc(-c2csc(NC(=O)CSc3nc(C)c(-c4ccccc4)n3Nc3ccccc3)n2)cc1 | 21.8% | 63.8% | 69.8% | 71.1% | 43.2% | 36.6% | 53.3% | 66.6% | 65.3% |
| Cn1c([N+](=O)[O-])cnc1/C=C1\Oc2ccccc2C1=O | -18% (active) | -7.33% (active) | 18.6% | -10.3% (active) | -39.5% (active) | -31.4% (active) | -10.9% (active) | -64.6% (active) | -8.91% (active) |
| COc1ccc(-c2nc(-c3nc4cc(Cl)c(F)cc4[nH]3)c3ccccn23)cc1 | 85.8% | 85.1% | 69.6% | 89.5% | 81.1% | 49.4% | 79.9% | 79.1% | 80.3% |
| CCOC(=O)C(=Cc1ccc(Br)cc1)C(=O)OCC | 17.6% | -33.6% (active) | 39% | 0.525% (active) | 22.4% | -25.6% (active) | -79% (active) | -70.5% (active) | 6.17% (active) |
| Cc1cc(C)c2c(n1)sc1c(Nc3ccc(Cl)cc3)ncnc12 | 4.49% (active) | 1.79% (active) | 32% | 5.01% (active) | 5.8% (active) | 18.2% | -3.32% (active) | 10.6% | 6.73% (active) |
| NC(=O)CC1(c2ccccc2)CCCCC1 | 103% | 110% | 90.9% | 102% | 104% | 116% | 97.1% | 103% | 107% |
| c1ccc2c(c1)oc1c3c(ccc12)NCCC3 | 86% | 90.9% | 91.8% | 97.6% | 99% | 90.3% | 90.5% | 114% | 103% |
| COc1cc(/C=C/C(=O)c2ccc(Cl)cc2)ccc1OS(=O)(=O)c1ccc(C)cc1 | 99.3% | 98.5% | 96.7% | 95.1% | 103% | 99.9% | 102% | – | 105% |
| COc1ccc(-c2nn(-c3cccc(NC(=O)c4ccc(Cl)c(Cl)c4)c3)cc2-c2ccncc2)cc1Cl | 94.9% | 83.5% | 83.6% | 94% | 79.4% | 70% | 80% | 86.2% | 92.1% |
| CC/C(=C(/c1ccc(OCCN(C)C)cc1)c1ccc(OC(=O)CCCCCCCCC(=O)c2c(C)[nH]c(/C=C3\N=C(c4ccc[nH]4)C=C3OC)c2C)cc1)c1ccccc1 | 88% | 52.6% | 77% | 75.9% | 46.9% | 50% | 63.9% | 88% | 67.6% |
| Cc1nc2ccccc2c(N)c1-c1cc(C)c2c(C)nc3ccccc3c2n1 | 44.8% | 98.8% | 10.7% | 58.4% | -75.8% (active) | -75.4% (active) | -89.2% (active) | -91% (active) | -82.4% (active) |
| CCc1ccc2c(c1)N(CCO)C1=C(C(=O)OC1)C2c1cc(OC)c(OC)c(OC)c1 (centres undefined) | 19.5% | 3.03% (active) | 13.7% | 28.8% | 2.43% (active) | 16.3% | 20.2% | -69.3% (active) | -28.3% (active) |
| Cc1cccc(NC2=C(C#N)C(=O)NC3(CCCC3)S2)c1 | 100% | 96.5% | 112% | 98.7% | 107% | 30.2% | 103% | 127% | 117% |
| O=C(Nc1cccc(-n2cc(-c3ccncc3)c(-c3ccc(O)c(Cl)c3)n2)c1)c1ccc(Cl)c(Cl)c1 | 78.5% | 80.6% | 77.3% | 67.7% | 20.8% | 41.2% | 55.3% | 102% | 80.5% |
| Cc1ccc(-c2n[nH]c(=O)c3noc(-c4ccc(C)cc4)c23)cc1 | 61.8% | 80.9% | 49.5% | 29.2% | 17.3% | 36.8% | 48.4% | -25.1% (active) | 25.2% |
